# Screening results (PubChem BioAssay)
# TDP1 block = TDP1 (human) enzyme inhibition. Q9NUW8. recombinant TDP1, AlphaScreen DNA substrate cleavage. Potency, µM (titrated, usually from 130 µM), for inactives: top-dose activity change, negative = inhibition, hits mostly inhibitors. hit rate 0.28% among 350,000. AID 485290; note: potency is the fitted concentration of half-maximal effect; % is set by controls: 0 for no effect and ±100 for the full control effect; nearly all actives have a fitted effect of over 40% in size
# Target sequence (Q9NUW8 whole entry, looked up): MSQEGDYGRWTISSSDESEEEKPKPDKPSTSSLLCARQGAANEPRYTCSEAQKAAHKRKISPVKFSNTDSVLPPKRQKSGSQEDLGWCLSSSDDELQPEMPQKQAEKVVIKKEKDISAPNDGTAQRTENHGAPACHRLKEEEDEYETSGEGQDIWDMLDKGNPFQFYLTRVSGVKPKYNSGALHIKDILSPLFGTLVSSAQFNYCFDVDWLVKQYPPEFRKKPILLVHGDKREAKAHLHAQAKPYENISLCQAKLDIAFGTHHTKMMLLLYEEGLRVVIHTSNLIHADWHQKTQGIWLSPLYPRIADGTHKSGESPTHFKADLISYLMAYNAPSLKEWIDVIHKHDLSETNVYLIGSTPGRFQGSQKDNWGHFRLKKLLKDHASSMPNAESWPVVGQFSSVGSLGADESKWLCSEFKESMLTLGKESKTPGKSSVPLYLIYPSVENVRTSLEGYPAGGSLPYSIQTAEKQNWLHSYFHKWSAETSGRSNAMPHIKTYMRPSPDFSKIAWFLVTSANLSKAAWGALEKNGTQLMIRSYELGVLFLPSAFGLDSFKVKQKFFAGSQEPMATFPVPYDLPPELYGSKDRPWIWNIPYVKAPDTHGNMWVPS
#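 Compounds were preincubated with Tdp1 (1 nM final) for 15 min at room temperature before substrate (15 nM final) started a 5 min reaction; beads (10 ug/ml final) were then added for 10 min before AlphaScreen detection.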
# TDP1 cell CPT = DT40-hTDP1 cell growth loss with CPT; AID 686979; chicken DT40 Tdp1-/-;hTDP1 cells + 20 nM CPT, ATP luminescence, 48 h; hit rate 12% among 420,000; Potency, µM (highest dose often 46.2 µM), without a hit: at the top dose activity change, negative = growth inhibition, hits mostly inhibitors; note: potency is the fitted concentration of half-maximal effect; % is set by controls: 0 for no effect and ±100 for the full control effect; nearly all actives have a fitted effect of over 55% in size
#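 Chicken DT40 Tdp1-/- cells complemented with human TDP1, 400 cells/well, exposed to compounds plus 20 nM camptothecin for at least 48 h at 37 C; viability read as ATP content by CellTiter-Glo luminescence.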
# IL-1B inflam inh = blocks inflammasome-driven IL-1 beta release | THP-1 LPS/ATP IL-1B secretion, AlphaLISA, 16 h; hits give low values | activity change, % at 57.5 µM | hit rate 4.7% among 360,000; in the data active = activity change below about -50%; inconclusive = mostly about -30% to -49%; note: % is set by controls: 0 for no effect and ±100 for the full control effect
#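 THP-1 cells pretreated 1 hr with compounds (up to 57.5 uM final), then stimulated with LPS (250 ng/mL final) plus ATP (1.25 mM final); secreted IL-1B measured by AlphaLISA after 16 hr, decreased signal indicating inhibition.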
# DT40 TDP1 no CPT = qHTS for Inhibitors of human tyrosyl-DNA phosphodiesterase 1 (TDP1): qHTS in cells in absence of CPT. DT40 Tdp1-/- hTDP1 cells, no CPT, ATP luminescence, 48 h. Potency, µM (titrated, usually from 46.2 µM), for the others: top-dose activity change, negative = growth inhibition, most hits filed as inhibitors. hit rate 15% among 420,000; note: potency is the fitted concentration of half-maximal effect; % is set by controls: 0 for no effect and ±100 for the full control effect; nearly all actives have a fitted effect of over 55% in size
#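 Cells were dispensed at 400 per well, compounds added by pin tool, plates incubated ≥48 hr at 37 °C, then CellTiter-Glo added for 30 min at room temperature before luminescence reading. Line: DT40 Tdp1-/- complemented with hTDP1; camptothecin omitted.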
# TGFb SMAD3 inh = blocks TGF-b signaling | HepG2 CAGA-GFP TGF-b/SMAD3 reporter, GFP fluorescence, 18 h; TGF-beta stimulated, 500 pg/mL final | Potency, µM (highest dose often 46.1 µM), for the others: top-dose activity, negative = inhibition, actives largely listed as inhibitors | hit rate 1.2% among 410,000 | AID 588855; note: potency is the fitted concentration of half-maximal effect; % is set by controls: 0 for no effect and ±100 for the full control effect; nearly all actives have a fitted effect of over 65% in size
#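 Per well, imaged GFP fluorescence of HEPG2 CAGA-GFP cells gives the signal; cells get compound, then TGF-beta (500 pg/mL final), 18 h at 37 degrees C; %Activity versus -TGF-beta and +DMSO controls.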
# HepG2 viability = kills HepG2 cells in TGF-b inhibitor counter-screen | HepG2 CAGA-GFP viability, ATP luminescence, 18 h | Potency, µM (top dose mostly 46.1 µM), for the others: at the highest dose activity change, negative = cytotoxicity, most hits filed as cytotoxic | hit rate 0.76% among 410,000 | AID 588856; note: potency is the fitted concentration of half-maximal effect
#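 HepG2 CAGA-GFP cells (1000/well, DMEM with 1% FBS) received compound, then TGF-beta at 500 pg/mL final, and were incubated 18 hours at 37 degrees C. Viability was read by CellTiter-Glo luminescence. Media-only wells were set as complete cell-killing and DMSO as no toxicity.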
# The depositor's hits bear a star; ? = inconclusive; . = no result given; [ ] = dose if it differs, or a comment. An excerpt weighted towards active compounds, which were near 19% of everything screened. Unless noted, calls come from the whole dose curve; as a rule, active = well fitted curve in the direction sought with a large enough effect; inconclusive = small, poorly fitted or top-dose-only effect, or another doubt; inactive = no such curve, though single readings can be large; an effect the other way counts as inactive or inconclusive.
SMILES,TDP1 block,TDP1 cell CPT,IL-1B inflam inh,DT40 TDP1 no CPT,TGFb SMAD3 inh,HepG2 viability
O=C(N/N=C/c1ccc(O)cc1O)C(=O)N/N=C/c1ccc(O)cc1O,.,?,175,?,1%,-16%
c1ccc2[nH]ccc2c1,.,-17%,.,-9%,.,.
Cc1ccc(F)cc1CNC(=O)C1CCC(=O)N(C2CC2)C1 (stereo not given),1%,-10%,-6,-4%,0%,-45%
O=S(=O)(c1cccc(-c2csc(N/N=C/c3ccco3)n2)c1)N1CCOCC1,10%,16µM*,-72*,13µM*,?,-1%
O=C(/C=C/c1ccco1)NC(=S)Nc1ccc(Cl)cn1,-7%,-25%,42,-2%,-5%,0%
O=S(=O)(c1ccccc1)N(CC(F)(F)F)c1ccc(C(O)(C(F)(F)F)C(F)(F)F)cc1,-2%,?,0,?,?,-90%
COc1ccc(NS(=O)(=O)c2ccc(S(=O)(=O)N3CCOCC3)cc2)cc1,1%,?,3,16µM*,-1%,1%
C=CCn1c2ccccc2c(=O)c2cc(C#Cc3cc(OC)cc(OC)c3)ccc21,-9%,16µM*,0,?,5%,4%
O=C(/C=C/c1cccc(F)c1)NCCCn1ccnc1,.,-4%,18,17%,1%,-6%
COc1ccc(NC(=O)C2(C)Cc3c(-c4ccc(NC(C)=O)cc4)ccnc3O2)cn1 (stereo not given),.,21µM*,?,?,25%,-5%
Cc1ccc(C(=O)OCC(=O)Nc2ccc(N3CCOCC3)cc2)cc1,-2%,3%,6,-2%,?,-17%
CCCCCn1nc(C(=O)N(CC(C)C)c2c(N)n(CCCC)c(=O)[nH]c2=O)c2ccccc2c1=O,.,0%,2,-3%,-8%,0%
CSCCC(NS(=O)(=O)c1ccccc1)C(=O)OC(C)C(=O)Nc1ccc(Cl)cn1 (stereo not given),2%,-2%,57,17%,7%,2%
CCOC(=O)c1c(SCC(=O)Nc2nc3ccc(C)cc3s2)nc(=O)[nH]c1C,-5%,0%,.,5%,-1%,-17%
O=C(CSc1nc2ccccc2c(=O)n1Cc1ccco1)NCc1ccco1,.,?,-6,?,-2%,5%
CC(=O)c1ccc[nH]1,6%[56.1 µM],-12%,.,1%,.,.
N#Cc1nc(COc2ccc(F)cc2)oc1N1CCC(Cc2ccccc2)CC1,-8%,?,?,?,23%,-2%
CN(C)CCCNc1cc(C(C)(C)C)nc2c(-c3ccccc3)cnn12,7%,?,-98*,16µM*,?,-83%
COc1ccc(/C=N/NC(=O)c2cccc([N+](=O)[O-])c2)cc1OC(=O)c1ccccc1,8%,16µM*,55,15µM*,-2%,-13%
Cc1cc(C(=O)NCCCN2CCN(c3cc(Cl)ccc3C)CC2)n(-c2ccccc2)n1,4%,10µM*,-9,?,-26%,-41%
CCOC(=O)N1CCN(Cc2nc3cc([N+](=O)[O-])ccc3n2C)CC1,.,-1%,37,-18%,5%,-1%
C/C(=N\OC(=O)Nc1ccc(Cl)cc1)c1ccc(F)c(F)c1,.,2%,-87*,?,0%,-96%
CC(NC(=O)c1cccs1)c1nnc(SCc2ccc(Cl)cc2Cl)n1C (stereo not given),0%,?,-11,16µM*,-8%,-8%
COc1ccc(S(=O)(=O)N(C)C[C@H]2Oc3c(NC(=O)C4CCCCC4)cccc3C(=O)N([C@H](C)CO)C[C@@H]2C)cc1,2%,?,-21,23µM*,-9%,-2%
